Reference: PubChem BioAssay (Tox21)
Several values for one entry are separate records, joined by “and”; a condition that tells them apart may be missing. Equal entries are not always repeated. Results filed as inconclusive are left out. Activity calls are given as the source filed them. Unless noted, calls come from the whole dose curve; as a rule, active = well fitted curve in the direction sought with a large enough effect in the repeat runs; inconclusive = weak or mixed curves; inactive = no such curve, though single readings can be large; an effect the other way counts as inactive or inconclusive.

Tests used:
[1] = biological target: Retinoic acid receptor RXR-alpha (Homo sapiens) (UniProt P19793); experiment: qHTS assay to identify small molecule agonists of the RXR signaling pathway (AID 1159527; calls by dose curve; note: nearly all actives have a fitted effect of over 35% in size)
Retinoic acid receptor RXR-alpha (Homo sapiens), sequence (P19793 whole entry, looked up): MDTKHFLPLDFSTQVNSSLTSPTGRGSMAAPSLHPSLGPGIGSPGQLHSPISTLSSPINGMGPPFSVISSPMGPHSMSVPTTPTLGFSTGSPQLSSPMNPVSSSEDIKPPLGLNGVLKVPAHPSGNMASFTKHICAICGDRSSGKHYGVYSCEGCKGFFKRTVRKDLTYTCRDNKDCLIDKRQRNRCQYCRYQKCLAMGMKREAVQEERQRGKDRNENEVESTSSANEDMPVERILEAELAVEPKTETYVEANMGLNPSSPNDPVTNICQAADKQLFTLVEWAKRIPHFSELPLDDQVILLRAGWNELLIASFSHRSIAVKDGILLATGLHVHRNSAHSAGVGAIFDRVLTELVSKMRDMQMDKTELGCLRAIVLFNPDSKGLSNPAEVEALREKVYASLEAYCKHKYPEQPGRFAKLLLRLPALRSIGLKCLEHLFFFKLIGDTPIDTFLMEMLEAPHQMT
How it was run: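 qHTS of the Tox21 10K library in GeneBLAzer RXR-alpha HEK 293T cells carrying a beta-lactamase reporter […]; 16 hr treatment, 9-cis retinoic acid as agonist control, FRET read-out.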

[2] = qHTS assay to identify small molecule agonists of the RXR signaling pathway - cell viability counter screen (AID 1159529); note: series mostly up to about 77 µM; nearly all actives have a fitted effect of over 50% in size
How it was run: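 Cell viability is measured by CellTiter-Glo luminescence, 30 min at room temperature, in wells already read for beta-lactamase. Engineered HEK 293T cells (RXR-alpha-UAS-bla) are dosed 16 hr at 37 C. Tetraoctyl ammonium bromide serves as positive control.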

[3] = qHTS assay to identify small molecule antagonists of the retinoid acid receptor (RAR) signaling pathway - cell viability counter screen (AID 1159551); note: nearly all actives have a fitted effect of over 35% in size
How it was run: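 Luminescent ATP quantitation (CellTiter-Glo) gave cell viability in C3RL4 cells exposed to test chemicals for 6 h at 37 C alongside 1 uM final retinol.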

[4] = qHTS assay to identify small molecule antagonists of the retinoic acid receptor (RAR) signaling pathway (AID 1159552; note: nearly all actives have a fitted effect of over 50% in size)
How it was run: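 Quantitative HTS in C3RL4 RARE-luciferase reporter cells. Compounds were added with 1 uM (final) retinol; luminescence was read after 6 hr.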

[5] = qHTS assay to identify small molecule agonists of the retinoic acid receptor (RAR) signaling pathway (AID 1159553); note: potency is the fitted concentration of half-maximal effect
How it was run: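 Luminescence from a RARE-driven luciferase reporter in C3RL4 cells served as the read-out, measured after 30 min with detection reagent at room temperature. Compounds in DMSO were applied for 6 hr at 37 C following overnight seeding.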

[6] = qHTS assay to identify small molecule antagonists of the estrogen related receptor (ERR) signaling pathway - cell viability counter screen (AID 1224818);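 note: series mostly up to about 46 µM; viability measured after 17.5 h of compound exposure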
How it was run: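 Multiplexed counter screen to separate cytotoxic compounds from true ERR modulators. ERR cells received DMSO-dissolved compounds after a 6 h pre-incubation, were exposed 17.5 h at 37 C, then assayed with CellTiter-Fluor fluorescence.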

[7] = qHTS assay to identify small molecule antagonists of the estrogen related receptor signaling pathway with the pleiotropic PPARgamma coactivator (PGC) cell viability counter screen (AID 1224822; note: series mostly up to about 46 µM)
How it was run: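 Cells: PGC/ERR, 2,000/well, 1536-well format. Pre-incubation 6 h, 37 C/5% CO2. Compound exposure 17.5 h, 37 C. Detection: CellTiter-Fluor, 30 min, fluorescence.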

[8] = qHTS assay to identify small molecule antagonists of the estrogen related receptor (ERR) signaling pathway from Tox21 library - cell viability counter screen (AID 1224834); note: nearly all actives have a fitted effect of over 30% in size
How it was run: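 Fluorescence from CellTiter-Fluor gives the viability read-out, taken 30 min after reagent addition. Before that, ERR cells seeded 6 h earlier were incubated with compounds for 17.5 h at 37 C.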

[9] = biological target: Luciferin 4-monooxygenase (Photinus pyralis) (UniProt P08659); experiment: qHTS assay to identify small molecule inhibitors of firefly luciferase (AID 1224835); note: series mostly up to about 120 µM; nearly all actives have a fitted effect of over 25% in size
Luciferin 4-monooxygenase (Photinus pyralis), sequence (P08659 whole entry, looked up): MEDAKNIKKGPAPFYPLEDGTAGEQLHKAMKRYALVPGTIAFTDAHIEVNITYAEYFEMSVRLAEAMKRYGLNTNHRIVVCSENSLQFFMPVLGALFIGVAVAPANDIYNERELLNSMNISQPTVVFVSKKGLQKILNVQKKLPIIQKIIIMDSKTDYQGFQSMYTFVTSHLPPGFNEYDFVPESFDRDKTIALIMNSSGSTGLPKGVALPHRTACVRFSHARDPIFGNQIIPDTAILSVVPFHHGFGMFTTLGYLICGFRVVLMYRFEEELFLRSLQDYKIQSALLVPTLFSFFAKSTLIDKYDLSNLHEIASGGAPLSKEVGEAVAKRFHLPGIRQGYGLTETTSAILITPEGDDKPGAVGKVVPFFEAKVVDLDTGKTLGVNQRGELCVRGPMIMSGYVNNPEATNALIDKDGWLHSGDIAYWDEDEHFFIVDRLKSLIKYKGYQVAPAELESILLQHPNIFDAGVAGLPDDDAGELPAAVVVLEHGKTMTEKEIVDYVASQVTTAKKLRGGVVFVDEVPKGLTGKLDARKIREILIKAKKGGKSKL
How it was run: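 Inhibition of purified Photinus luciferase is measured by luminescence. Substrate levels (D-luciferin, ATP) sit at their KM values. Each compound is tested in a concentration series.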

[10] = qHTS assay to identify small molecule agonists of the constitutive androstane receptor (CAR) signaling pathway - cell viability counter screen (AID 1224836); note: series mostly up to about 92 µM; nearly all actives have a fitted effect of over 45% in size
How it was run: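 Counter screen multiplexed with the CAR reporter readout: HepG2 cells co-transfected with hCAR and the CYP2B6-2.2kb construct receive a 15-concentration compound series and 0.75 uM PK11195 (final), then CellTiter-Fluor fluorescence is read after 23 h.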

[11] = qHTS assay to identify small molecule antagonists of the constitutive androstane receptor (CAR) signaling pathway - cell viability counter screen (AID 1224837); note: series mostly up to about 92 µM; nearly all actives have a fitted effect of over 45% in size
How it was run: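 HepG2-CYP2B6-hCAR cells, 2500/well, 4 hr pre-incubation; compound titration, 15 conc.; CITCO 50 nM final; 23 hr, 37 C/5% CO2; CellTiter-Fluor, fluorescence intensity.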

[12] = biological target: Nuclear receptor subfamily 1 group I member 3 (Homo sapiens) (UniProt Q14994); experiment: qHTS assay to identify small molecule antagonists of the constitutive androstane receptor (CAR) signaling pathway (AID 1224838);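 note: HepG2 cells stably expressing hCAR with CYP2B6 luciferase reporter stimulated by CITCO; nearly all actives have a fitted effect of over 40% in size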
Nuclear receptor subfamily 1 group I member 3 (Homo sapiens), sequence (Q14994 whole entry, looked up): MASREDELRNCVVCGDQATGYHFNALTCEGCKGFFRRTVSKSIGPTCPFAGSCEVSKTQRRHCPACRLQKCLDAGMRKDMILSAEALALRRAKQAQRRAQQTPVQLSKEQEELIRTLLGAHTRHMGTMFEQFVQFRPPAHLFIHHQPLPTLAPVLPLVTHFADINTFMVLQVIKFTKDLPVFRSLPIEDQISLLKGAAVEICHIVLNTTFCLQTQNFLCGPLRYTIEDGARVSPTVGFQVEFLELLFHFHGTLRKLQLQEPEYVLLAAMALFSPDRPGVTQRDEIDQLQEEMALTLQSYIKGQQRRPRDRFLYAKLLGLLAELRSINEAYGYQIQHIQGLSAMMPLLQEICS
How it was run: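 HepG2-CYP2B6-hCAR cells; 4 h pre-incubation; cpd (15 conc) + CITCO 50 nM final; 24 h, 37 C/5% CO2; ONE-Glo, luminescence.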

[13] = biological target: Nuclear receptor subfamily 1 group I member 3 (Homo sapiens) (UniProt Q14994); experiment: qHTS assay to identify small molecule agonists of the constitutive androstane receptor (CAR) signaling pathway (AID 1224839); note: series mostly up to about 92 µM; nearly all actives have a fitted effect of over 15% in size
How it was run: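 A 15-concentration quantitative screen uses HepG2 cells co-transfected stably with human CAR and CYP2B6-2.2kb reporter. Treatment lasts 24 h with 0.75 uM PK11195 final present; ONE-Glo luminescence is the signal.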

[14] = qHTS assay to identify small molecule antagonists of the estrogen related receptor signaling pathway with the pleiotropic PPARgamma coactivator (PGC) from Tox21 10K library - cell viability counter screen (AID 1224840; active = well fitted cell-killing curve with a large enough effect in the repeat runs, not every such curve was filed as active; note: nearly all actives have a fitted effect of over 40% in size)
How it was run: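 PGC/ERR cells, 2,000/well; 6 h pre-incubation 37 C/5% CO2; cpd in DMSO via pin tool; 17.5 h 37 C; CellTiter-Fluor, 30 min; fluorescence.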

[15] = biological target: Thyrotropin receptor (Homo sapiens) (UniProt P16473); experiment: qHTS assay to identify small molecule agonists of the thyroid stimulating hormone receptor (TSHR) signaling pathway (AID 1224843; calls by dose curve; note: nearly all actives have a fitted effect of over 45% in size)
Thyrotropin receptor (Homo sapiens), sequence (P16473 whole entry, looked up): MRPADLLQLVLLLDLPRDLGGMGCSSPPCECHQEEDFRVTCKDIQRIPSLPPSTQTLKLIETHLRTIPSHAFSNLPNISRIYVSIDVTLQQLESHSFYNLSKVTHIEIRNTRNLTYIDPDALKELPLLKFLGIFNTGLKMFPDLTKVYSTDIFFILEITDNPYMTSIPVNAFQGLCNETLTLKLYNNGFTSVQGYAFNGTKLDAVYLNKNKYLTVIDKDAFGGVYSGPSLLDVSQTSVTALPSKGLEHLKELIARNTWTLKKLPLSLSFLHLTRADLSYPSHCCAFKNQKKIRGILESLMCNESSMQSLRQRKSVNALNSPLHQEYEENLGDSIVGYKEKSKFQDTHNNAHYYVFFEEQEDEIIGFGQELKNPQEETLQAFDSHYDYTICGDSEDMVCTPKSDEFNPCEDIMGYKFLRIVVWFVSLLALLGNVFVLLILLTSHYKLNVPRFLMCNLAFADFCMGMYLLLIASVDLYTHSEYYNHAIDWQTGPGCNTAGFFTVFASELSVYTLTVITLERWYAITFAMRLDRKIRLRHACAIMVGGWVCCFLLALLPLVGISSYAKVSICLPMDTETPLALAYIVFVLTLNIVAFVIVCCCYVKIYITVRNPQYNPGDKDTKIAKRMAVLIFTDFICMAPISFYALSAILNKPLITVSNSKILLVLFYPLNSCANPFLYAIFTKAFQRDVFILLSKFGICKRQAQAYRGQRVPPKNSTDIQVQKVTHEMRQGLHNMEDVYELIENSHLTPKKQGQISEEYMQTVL
How it was run: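 HEK293 cells stably bearing the thyrotropin receptor were plated at 800 cells/well and challenged with compound (30 min, RT). Accumulated cAMP was quantified via cAMP-d2 competing for cryptate-tagged antibody.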

[16] = qHTS assay to identify small molecule agonists of the hypoxia (HIF-1) signaling pathway - cell viability counter screen (AID 1224844; calls by dose curve; note: nearly all actives have a fitted effect of over 50% in size)
How it was run: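 ME-180 HRE-bla cells, 2,000/well, 0.5% dialyzed FBS; 5 hr settle, 17 hr compound at 37C/5% CO2; CCF4-AM reporter read first, then CellTiter-Glo luminescence after 30 min RT.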

[17] = qHTS assay to identify small molecule agonists of H2AX (AID 1224845; active = well fitted activation curve with a large enough effect in the signal ratio in the repeat runs, not every such curve was filed as active; the % refers to the signal ratio)
How it was run: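 Phospho-H2AX Ser139 measured by HTRF (ex 320 nm; em 665 and 620 nm) after 24 hr antibody incubation. Compounds, 15 concentrations, 0.76% DMSO, were applied to CHO-K1 cells for 3hr at 37C before lysis.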

[18] = qHTS assay to identify small molecule agonists of H2AX - cell viability counter screen (AID 1224847; calls by dose curve; note: top concentration of the series differs between compounds; nearly all actives have a fitted effect of over 30% in size)
How it was run: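 We seed wild-type CHO-K1 cells overnight, treat them for 3 hr at 37C with compounds in 15-concentration series, and quantify remaining viability by CellTiter-Glo luminescence.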

[19] = qHTS assay to identify small molecule agonists of the hypoxia (HIF-1) signaling pathway (AID 1224846; active = well fitted activation curve with a large enough effect in the signal ratio in the repeat runs, not every such curve was filed as active; the % refers to the signal ratio)
How it was run: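 Cell line: CellSensor HRE-bla ME-180; 2,000 cells/well; 0.5% dialyzed FBS; 5 h preincubation; DMSO compound pin transfer; 17 h, 37C, 5% CO2; CCF4-AM added; bla FRET signal scored for activation.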
% is set by controls: 0 for no effect and ±100 for the full control effect.

CN(C)CCC(c1ccccc1)c1ccccn1 (stereo not drawn)
inactive: Potency [1] | Potency [2] | outcome [3] | Potency [4] | Potency [5] | outcome [6] | outcome [7] | Potency [8] | Potency [9] | Potency [10] | Potency [11] | Potency [12] | Potency [13] | Potency [14] | Potency [15] | Potency [16] | Potency [17] | Potency [18]

Cc1ccc2oc(=O)ccc2c1
inactive: Potency [1] | Potency [2] | outcome [3] | Potency [4] | Potency [5] | Potency [8] | Potency [9] | Potency [10] | Potency [11] | Potency [12] | Potency [14] | Potency [15] | Potency [17] | outcome [19] | Potency [18]

C=C(C)C(=O)OCCOCCOCCOC(=O)C(=C)C
inactive: Potency [1] | Potency [2] | outcome [3] | Potency [4] | Potency [5] | Potency [8] | Potency [9] | Potency [10] | Potency [12] | Potency [13] | Potency [14] | Potency [15] | Potency [17] | outcome [19] | Potency [18]

NNc1nncc2ccccc12
inactive: activation [1] -4.54% [at 15.8 µM] | activity change, negative = cytotoxicity [2] -0.524% [at 15.8 µM] | outcome [3] | Potency [4] | outcome [6] | outcome [7] | viability change, negative = cytotoxic [8] 6.05% [at 19 µM] | Potency [10] | Potency [11] | Potency [12] | viability change, negative = cytotoxic [14] 3.22% [at 19 µM] | activation [15] -1.13% [at 19 µM] | activation (H2AX phosphorylation) [17] 1% [at 31.6 µM] | Potency [18]
active: Potency [5] 770 nM and 5.17 µM
